Test results as given in the supplement of paper PMC3484114.
± gives the standard deviation.

Tested on: OVCAR-3-derived ovarian cancer stem-like cells (spheroids)
Assay: cell growth relative to untreated control; higher = more growth (less inhibition)
Conditions: 2.29 µM; 96 h
Method in brief: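 Viability of stem-like cells from OVCAR-3 spheroids was assessed with TOX8 resazurin fluorescence at ex 560/em 590 nm. The cells had been trypsin-dissociated, seeded at 50,000 cells/mL in stem cell medium in ultra-low attachment 96-well plates and preincubated 24 h, then treated with compounds at 2.29 uM for 96 h at 37°C, 5% CO2, in 4 replicate wells, with fluorescence read after 4 h. Results were converted to percent growth against untreated wells after blank subtraction and Grubbs outlier removal.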

`N#CC(C#N)=Cc1cccc(Oc2ccccc2)c1` and `COC(=O)/C(=N\NC(=O)c1ccccc1O)C(C#N)c1ccccc1` (centres undefined) are within error of each other in cell growth: 74.1 ± 8% for the first, 99.9 ± 33% for the second.

Compared with `O=C1C=C(Nc2cccnc2)c2ccccc2C1=O`, `O=C1C(c2cnc3ccccc3n2)=C(O)c2ccccc21` is higher in cell growth: 59.3 ± 11% for the first, 197 ± 48% for the second.

`COc1cc2c3c(c1OC)-c1cc4c(cc1CC3(C#N)N(C(=O)c1ccccc1)CC2)OCO4` (centres undefined) and `CCC1CN2CCc3cc(OC)c(OC)cc3C2CC1CC1c2cc(OC)c(OC)cc2CCN1C(=O)C(Cc1c[nH]c2ccccc12)NC(=O)OC(C)(C)C` (centres undefined) are within error of each other in cell growth: 93.1 ± 24% for the first, 94 ± 23% for the second.

First: COc1cc(OC)c2c(C)cc(=O)oc2c1
Second: COc1ccc(-c2cc(=O)c3c(O)cc(O)cc3o2)cc1OC
The cell growth of the first is higher: 108 ± 32% for the first, 4.9 ± 3.4% for the second.

`CC(C)C1(Cl)CCC2C3(C)CCCC(C)(C(=O)O)C3CC(Cl)C2(Cl)C1Cl` (centres undefined) and `CN(C)c1ccc2c(SCC(=O)OCC(=O)[C@@]3(O)CC[C@H]4[C@@H]5CCC6=CC(=O)C=C[C@]6(C)[C@H]5C(=O)C[C@@]43C)c3ccc(N(C)C)cc3nc2c1` are within error of each other in cell growth: 94.6 ± 30% for the first, 59.1 ± 8.1% for the second.

`COc1ccc(/C(=N/O)C(c2ccc(OC)cc2)C2C(=O)Oc3ccccc32)cc1` (centres undefined) and `COc1ccc(NC(=O)CC(=O)N2N=C(C)C(N=Nc3ccc(S(=O)(=O)c4ccc(N=NC5C(=O)N(C(=O)CC(=O)Nc6ccc(OC)cc6)N=C5C)cc4)cc3)C2=O)cc1` (centres undefined) are within error of each other in cell growth: 73.1 ± 14% for the first, 105 ± 30% for the second.

Compared with `C[C@H](CN1CC(=O)NC(=O)C1)N1CC(=O)NC(=O)C1`, `CC(CN1CC(=O)NC(=O)C1)N1CC(=O)NC(=O)C1` (centres undefined) is higher in cell growth: 131 ± 20% for the first, 221 ± 43% for the second.

`O=C1Cc2c(-c3ccccc3)cc(-c3cccc(Cl)c3)nc2-c2ccccc2N1` and `O=C1/C(=C\c2ccccc2)CN(C(=O)/C=C/c2ccccc2)C/C1=C\c1ccccc1` are within error of each other in cell growth: 99.6 ± 21% for the first, 74.7 ± 18% for the second.

`CN1CCN(CCCN2c3ccccc3Sc3ccc(C(F)(F)F)cc32)CC1` and `CN(C)CCCN1c2ccc3ccccc3c2Sc2cccc(Cl)c21` are within error of each other in cell growth: 79.1 ± 24% for the first, 104 ± 19% for the second.

`Cc1c(N=Cc2ccc(N(CCC#N)CCC#N)cc2)c(=O)n(-c2ccccc2)n1C` and `N#CCCN(CCC#N)c1ccc(/C=C2/N=C(c3cc([N+](=O)[O-])ccc3Cl)OC2=O)cc1` are within error of each other in cell growth: 133 ± 36% for the first, 114 ± 40% for the second.

`CC(C)(C)c1ccc(O)c(CN(Cc2cc(C(C)(C)C)ccc2O)C2CCCCC2)c1` and `O=C(OCC12CC3CC(CC(C3)C1)C2)c1ccc(NCc2cc(O)ccc2O)cc1` are within error of each other in cell growth: 145 ± 56% for the first, 159 ± 28% for the second.

`CCCCCCC1CC(=O)C1(Cl)Cl` (centres undefined) and `CCCCCCCCCCCCCCCCOCC(O)CO` (centres undefined) are within error of each other in cell growth: 104 ± 16% for the first, 126 ± 28% for the second.

`COC(=O)C[S+]([O-])c1ccccc1` (centres undefined) and `COc1ccc(O)cc1` are within error of each other in cell growth: 84.6 ± 18% for the first, 62.6 ± 18% for the second.

`Cc1c2ccnc(C(N)=O)c2c(C)c2c1[nH]c1ccccc12` and `Oc1[nH]c2ccccc2c1N=Nc1c(F)c(F)c(F)c(F)c1F` are within error of each other in cell growth: 113 ± 10% for the first, 100 ± 13% for the second.

`CN=c1sc2c(n1C)C(=O)c1ccccc1C2=O` and `CCN(CC)CCNc1ccc(CO)c2sc3ccccc3c(=O)c12` are within error of each other in cell growth: 83.2 ± 26% for the first, 99 ± 39% for the second.

`CC(C)N.CC(C)N.[Cl-].[Cl-].[OH-].[OH-].[Pt]` and `CC1=C/C(=N\OCC(=O)O)CC(c2ccc(C(C)C)cc2)C1` (centres undefined) are within error of each other in cell growth: 65.4 ± 57% for the first, 12.4 ± 5% for the second.

Going from `CO[C@H]1/C=C\C=C(/C)C(=O)NC2=CC(=O)C(N)=C(C[C@@H](C)C[C@H](OC)[C@H](O)[C@@H](C)/C=C(\C)[C@@H]1OC(N)=O)C2=O` to `CN(Cc1cnc2nc(N)nc(N)c2n1)c1ccc(C(=O)N[C@@H](CCC(=O)O)C(=O)O)cc1`, the cell growth rises from 29.6 ± 4.9% to 96.7 ± 31%.

Compared with `CNC(=O)c1cc(NC(=O)N(CCC#N)CCN(C(=O)N[C@@H](Cc2ccccc2)C(=O)N[C@@H](CC(C)C)C(=O)NC)c2ccccc2)ccc1OC`, `CCN1/C(=C\C(C)=C\c2sc3ccccc3[n+]2CC)Sc2ccccc21` is lower in cell growth: 98.9 ± 15% for the first, 31.4 ± 6.9% for the second.

Going from `O=C1C=CC(=O)c2c(O)c(N3CCN(CCOCCO)CC3)c(Br)c(O)c21` to `Nc1nc(N)c(-c2cccc(C(F)(F)F)c2)c(Cc2cccc(C(F)(F)F)c2)n1`, the cell growth rises from 18 ± 6.4% to 114 ± 34%.

With `CCN(CC)CC(C)(C)C(=O)/C=C/c1ccc(C)cc1` the cell growth was 80.7 ± 22%.
